Data from PubChem BioAssay (EPA / NIEHS).
Records with an inconclusive call do not appear. Activity calls are given as the source filed them. The calls were made as follows, unless noted: active = hit-call score of the fitted dose curve at least 0.9, where 1 is the maximum; inactive = score below 0.9.

Key:
[1] = target: Nuclear respiratory factor 1 (Homo sapiens) (UniProt Q16656); assay: ATG_NRF1_CIS: Attagene CIS-FACTORIAL HepG2 Assay for human Nuclear Respiratory Factor 1 (NRF1) Orphan Gene (AID 2282987); settings: HepG2 NRF1 cis-element reporter, Attagene multiplex; actives raise or lower the signal
Chain of Nuclear respiratory factor 1 (Homo sapiens) (Q16656 whole entry, looked up, the tested form may be a part): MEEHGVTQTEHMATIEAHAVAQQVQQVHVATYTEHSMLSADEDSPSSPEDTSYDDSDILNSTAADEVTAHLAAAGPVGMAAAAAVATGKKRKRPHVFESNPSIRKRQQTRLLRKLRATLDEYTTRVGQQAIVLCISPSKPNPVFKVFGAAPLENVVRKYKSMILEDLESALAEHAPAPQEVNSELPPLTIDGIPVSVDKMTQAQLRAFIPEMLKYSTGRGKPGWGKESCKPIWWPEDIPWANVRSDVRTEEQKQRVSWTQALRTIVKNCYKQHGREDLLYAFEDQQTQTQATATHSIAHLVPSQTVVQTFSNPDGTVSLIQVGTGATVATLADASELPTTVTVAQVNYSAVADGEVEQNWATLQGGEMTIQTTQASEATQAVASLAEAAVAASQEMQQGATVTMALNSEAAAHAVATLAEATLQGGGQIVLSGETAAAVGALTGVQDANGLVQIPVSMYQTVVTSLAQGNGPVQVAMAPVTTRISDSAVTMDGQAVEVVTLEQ
Summary of the method: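 Cells (HepG2, transient MRTU transfection) are exposed to compound for 24 h, then RNA isolated and reporter mRNA amplified and fluorescently labelled. Fragments are separated by capillary electrophoresis; signal change is fitted bidirectionally relative to DMSO.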

[2] = ATG_NFI_CIS: Attagene CIS-FACTORIAL HepG2 Assay for human Nuclear Factor I (NFI) (AID 2282989); settings: HepG2 cis-regulatory reporter, NFI response element transcription; actives raise or lower the signal
Summary of the method: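 Transient MRTU transfection of HepG2 → 24 h chemical dosing → total RNA, oligo(dT) RT → PCR, 6-FAM primer extension, HpaI cut → capillary electrophoresis. Endpoint fitted bidirectionally relative to DMSO.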

[3] = ATG_NF_kB_CIS: Attagene CIS-FACTORIAL HepG2 Assay for human Nuclear Factor Kappa B (NF-kB) (AID 2282991); settings: HepG2 Attagene cis-factorial NF-kB reporter mRNA; actives raise or lower the signal
Summary of the method: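 Measures mRNA induction of an NF-kB-responsive cis-element reporter in HepG2 cells transfected with multiple reporter units, sampled 24 h post-dosing; quantified by fluorescence after RT-PCR and capillary electrophoresis, fitted for activation or inhibition against DMSO.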

[4] = ATG_NRF2_ARE_CIS: Attagene CIS-FACTORIAL HepG2 Assay for human Nuclear Factor Erythroid 2 Related Factor 2 (NFR2) response to Antioxidant Response Elements (ARE) (AID 2282992); settings: HepG2 Attagene ARE/NRF2 reporter, transcription factor activity; actives raise or lower the signal
Summary of the method: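 Using transiently transfected HepG2 cells exposed for 24 h, reporter mRNA levels were determined by RT-PCR with fluorescent primer extension and capillary electrophoresis, analysed for gain or loss of signal against DMSO.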

[5] = ATG_Oct_MLP_CIS: Attagene CIS-FACTORIAL HepG2 Assay for human Octamer-Binding Transcription Factor (Oct) (AID 2282993); settings: HepG2 Attagene cis-factorial Oct reporter, mRNA; actives raise or lower the signal
Summary of the method: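 Transient MRTU transfection of HepG2 → 24 h compound treatment → RNA isolation, reverse transcription, PCR → 6-FAM primer extension, HpaI digest → capillary electrophoresis. Activity fitted both directions against DMSO.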

[6] = target: Cellular tumor antigen p53 (Homo sapiens) (UniProt P04637); assay: ATG_p53_CIS: Attagene CIS-FACTORIAL HepG2 Assay for human p53 Transcription Factor (AID 2282994); settings: HepG2 p53 cis-element reporter, Attagene mRNA; actives raise or lower the signal
Chain of Cellular tumor antigen p53 (Homo sapiens) (P04637 whole entry, looked up, the tested form may be a part): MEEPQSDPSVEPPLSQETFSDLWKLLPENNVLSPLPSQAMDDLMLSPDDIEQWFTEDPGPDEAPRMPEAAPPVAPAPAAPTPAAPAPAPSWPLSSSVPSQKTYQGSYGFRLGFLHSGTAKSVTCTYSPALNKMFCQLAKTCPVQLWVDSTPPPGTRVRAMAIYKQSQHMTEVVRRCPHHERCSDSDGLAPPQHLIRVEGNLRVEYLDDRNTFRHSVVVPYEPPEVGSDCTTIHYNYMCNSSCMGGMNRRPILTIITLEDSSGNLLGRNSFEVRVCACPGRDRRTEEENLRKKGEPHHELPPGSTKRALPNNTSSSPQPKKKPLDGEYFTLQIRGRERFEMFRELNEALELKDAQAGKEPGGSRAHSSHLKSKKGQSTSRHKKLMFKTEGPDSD
Summary of the method: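 In HepG2 cells, reporter transcription units under cis-regulatory promoters were transiently introduced. Following 24 h treatment, RNA was processed to labelled, digested cDNA fragments read by capillary electrophoresis; fitting was bidirectional versus DMSO.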

[7] = BSK_3C_TissueFactor: BioMAP Diversity Plus: 3C Assay for Tissue Factor Biomarker Activity (AID 2282997); settings: BioMAP 3C HUVEC, tissue factor biomarker readout; actives raise or lower the signal
Summary of the method: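 HUVEC, 3C system, 24 h post-dose; Tissue Factor by ELISA; bidirectional fit vs DMSO baseline.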

[8] = BSK_3C_uPAR: BioMAP Diversity Plus: 3C Assay for Urokinase-type plasminogen activator receptor (uPAR) Biomarker Activity (AID 2282998); settings: BioMAP 3C HUVEC, uPAR biomarker ELISA; actives raise or lower the signal
Summary of the method: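 ELISA readout of uPAR on human vascular endothelium (umbilical vein primary cells), taken 24 h after chemical dosing. Increases and decreases are both fitted relative to DMSO vehicle.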

[9] = BSK_3C_VCAM1: BioMAP Diversity Plus: 3C Assay for Vascular cell adhesion molecule 1 (VCAM1) Biomarker Activity (AID 2282999); settings: BioMAP 3C HUVEC, VCAM1 ELISA, cytokine-stimulated; actives raise or lower the signal
Summary of the method: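 Activity fitted in both directions relative to DMSO, with ELISA measurement of the surface marker on primary HUVEC (3C) at 24 h post-treatment; parallel SRB staining (0.1% SRB, TCA-fixed, 560 nm) flagged overt cytotoxicity.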

[10] = BSK_4H_Eotaxin3: BioMAP Diversity Plus: 4H Assay for Eotaxin 3 Biomarker Activity (AID 2283000); settings: primary human endothelial cells (HUVEC); actives raise or lower the signal;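 also: CCL26 protein level quantified by ELISA in parallel with SRB cytotoxicity check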
Summary of the method: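 Readout is Eotaxin-3 (CCL26) level by ELISA in primary human umbilical vein endothelial cells harvested 24 h after chemical exposure; activity fitted in both directions against DMSO control.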

[11] = target: human Peroxisome Proliferator-activated Receptor alpha (PPARa), PPARA (gene 5465) (UniProt Q07869); assay: ATG_PPARa_TRANS: Attagene TRANS-FACTORIAL HepG2 Assay for human Peroxisome Proliferator-activated Receptor alpha (PPARa) (AID 2283001; active = hit-call score of the fitted dose curve at least 0.9, where 1 is the maximum)
Chain of human Peroxisome Proliferator-activated Receptor alpha (PPARa), PPARA (gene 5465) (Q07869 whole entry, looked up, the tested form may be a part): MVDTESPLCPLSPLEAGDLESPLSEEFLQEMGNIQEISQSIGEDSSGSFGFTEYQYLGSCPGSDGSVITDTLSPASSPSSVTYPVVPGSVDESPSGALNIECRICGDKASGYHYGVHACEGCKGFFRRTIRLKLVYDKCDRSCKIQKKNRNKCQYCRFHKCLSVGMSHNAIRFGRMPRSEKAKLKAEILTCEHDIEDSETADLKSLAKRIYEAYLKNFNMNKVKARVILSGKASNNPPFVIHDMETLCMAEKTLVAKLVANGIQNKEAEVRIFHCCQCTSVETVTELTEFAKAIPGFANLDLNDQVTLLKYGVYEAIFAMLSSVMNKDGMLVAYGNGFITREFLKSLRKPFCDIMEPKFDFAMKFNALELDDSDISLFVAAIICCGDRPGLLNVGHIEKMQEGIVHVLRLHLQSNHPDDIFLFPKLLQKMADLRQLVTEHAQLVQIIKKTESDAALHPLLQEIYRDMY
Summary of the method: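 Transfected HepG2 cells treated with test chemical for 24 h. RNA isolated, reverse-transcribed with oligo(dT), PCR-amplified, FAM-labelled and HpaI-digested. Fragments sized by capillary electrophoresis; gain-of-signal fit relative to DMSO.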

[12] = target: human Peroxisome Proliferator-activated Receptor delta (PPARd), PPARD (gene 5467) (UniProt Q03181); assay: ATG_PPARd_TRANS: Attagene TRANS-FACTORIAL HepG2 Assay for human Peroxisome Proliferator-activated Receptor delta (PPARd) (AID 2283002; active = hit-call score of the fitted dose curve at least 0.9, where 1 is the maximum)
Chain of human Peroxisome Proliferator-activated Receptor delta (PPARd), PPARD (gene 5467) (Q03181 whole entry, looked up, the tested form may be a part): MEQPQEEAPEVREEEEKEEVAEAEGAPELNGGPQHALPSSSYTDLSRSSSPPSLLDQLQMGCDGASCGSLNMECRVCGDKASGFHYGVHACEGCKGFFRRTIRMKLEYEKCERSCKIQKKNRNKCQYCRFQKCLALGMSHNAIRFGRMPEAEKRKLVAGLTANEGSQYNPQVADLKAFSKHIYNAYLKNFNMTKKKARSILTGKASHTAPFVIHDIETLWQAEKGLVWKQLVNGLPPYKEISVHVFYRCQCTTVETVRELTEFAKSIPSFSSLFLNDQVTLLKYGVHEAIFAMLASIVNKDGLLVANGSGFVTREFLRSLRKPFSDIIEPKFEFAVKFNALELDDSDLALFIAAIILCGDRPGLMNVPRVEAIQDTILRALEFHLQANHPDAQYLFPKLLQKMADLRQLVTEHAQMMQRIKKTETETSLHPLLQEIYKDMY
Summary of the method: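 Transient HepG2 transfection (multiple GAL4-UAS RTUs, chimeric receptor-Gal4); 24 h dosing; total RNA → oligo(dT) RT → PCR → 6-FAM primer extension → HpaI cut → CE. Positive direction vs DMSO.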

[13] = read-out: Intercellular Adhesion Molecule 1 (ICAM1), ICAM1 (gene 3383); assay: BSK_3C_ICAM1: BioMAP Diversity Plus: 3C Assay for Intercellular Adhesion Molecule 1 (ICAM1) Biomarker Activity (AID 2283003); settings: primary human endothelial cells (HUVEC); actives raise or lower the signal
Summary of the method: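 ELISA read-out of ICAM-1; HUVEC (primary human), 3C system, 24 h post-dosing; bidirectional fit vs DMSO baseline.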

[14] = BSK_3C_Proliferation: Cell Proliferation Assessment in the BioMAP Diversity Plus: 3C Assay (AID 2283006); settings: primary human endothelial cells (HUVEC);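 as to AC50: potency may reflect either rise or fall in cell number versus DMSO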
Summary of the method: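 HUVEC, sub-confluent; 48 h chemical exposure; 10% TCA fix, 0.1% SRB stain, A560 total protein. Gain or loss of signal fitted both directions vs DMSO control.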

[15] = target: Peroxisome proliferator-activated receptor gamma (Homo sapiens) (UniProt P37231); assay: ATG_PPARg_TRANS: Attagene TRANS-FACTORIAL HepG2 Assay for human Peroxisome Proliferator-activated Receptor-gamma (PPARg) (AID 2283007; active = hit-call score of the fitted dose curve at least 0.9, where 1 is the maximum)
Chain of Peroxisome proliferator-activated receptor gamma (Homo sapiens) (P37231 whole entry, looked up, the tested form may be a part): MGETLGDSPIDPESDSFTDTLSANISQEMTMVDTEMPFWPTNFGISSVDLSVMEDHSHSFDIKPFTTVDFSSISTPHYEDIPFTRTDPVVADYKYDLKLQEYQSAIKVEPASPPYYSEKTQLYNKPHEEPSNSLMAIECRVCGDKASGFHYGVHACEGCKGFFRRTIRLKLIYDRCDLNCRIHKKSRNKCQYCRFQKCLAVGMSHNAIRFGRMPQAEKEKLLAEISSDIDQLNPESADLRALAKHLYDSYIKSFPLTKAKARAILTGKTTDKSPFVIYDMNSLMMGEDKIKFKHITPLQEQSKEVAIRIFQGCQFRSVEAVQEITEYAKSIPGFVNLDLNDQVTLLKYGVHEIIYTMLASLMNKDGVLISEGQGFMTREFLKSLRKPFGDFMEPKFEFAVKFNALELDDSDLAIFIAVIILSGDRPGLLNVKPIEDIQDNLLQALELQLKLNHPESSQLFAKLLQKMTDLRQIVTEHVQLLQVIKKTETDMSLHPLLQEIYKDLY
Summary of the method: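 Gain-of-signal endpoint relative to DMSO, derived from reporter mRNA levels quantified by RT-PCR and capillary electrophoresis. Cells were HepG2 transiently expressing a chimeric NR-Gal4 construct with GAL4-UAS reporters, exposed to chemicals for 24 h.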

[16] = target: Nuclear receptor subfamily 1 group I member 2 (Homo sapiens) (UniProt O75469); assay: ATG_PXR_TRANS: Attagene TRANS-FACTORIAL HepG2 Assay for human Pregnane X Receptor (PXR) (AID 2283008; active = hit-call score of the fitted dose curve at least 0.9, where 1 is the maximum)
Chain of Nuclear receptor subfamily 1 group I member 2 (Homo sapiens) (O75469 whole entry, looked up, the tested form may be a part): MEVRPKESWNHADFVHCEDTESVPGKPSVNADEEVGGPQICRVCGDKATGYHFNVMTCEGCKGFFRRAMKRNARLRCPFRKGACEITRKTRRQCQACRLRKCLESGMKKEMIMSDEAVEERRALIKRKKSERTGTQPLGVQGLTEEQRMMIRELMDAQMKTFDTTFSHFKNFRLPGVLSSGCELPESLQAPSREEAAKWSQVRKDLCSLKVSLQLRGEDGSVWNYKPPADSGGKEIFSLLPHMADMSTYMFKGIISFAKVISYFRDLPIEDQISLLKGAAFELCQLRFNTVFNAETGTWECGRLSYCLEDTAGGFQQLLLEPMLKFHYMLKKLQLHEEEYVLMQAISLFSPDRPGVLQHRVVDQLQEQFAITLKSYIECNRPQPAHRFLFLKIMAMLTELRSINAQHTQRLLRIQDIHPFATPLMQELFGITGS
Summary of the method: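 Multiplexed TRANS reporter panel in HepG2; this component tracks PXR-Gal4-driven reporter mRNA after 24 h dosing, measured by RT-PCR with capillary electrophoresis fluorescence, fitted against DMSO.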

[17] = target: Myc proto-oncogene protein (Homo sapiens) (UniProt P01106); assay: ATG_Myc_CIS: Attagene CIS-FACTORIAL HepG2 Assay for human Myelocytomatosis (Myc) Proto-Oncogene Transcription Factor (AID 2282990); settings: HepG2, Attagene cis-reporter transcription factor activity; actives raise or lower the signal
Chain of Myc proto-oncogene protein (Homo sapiens) (P01106 whole entry, looked up): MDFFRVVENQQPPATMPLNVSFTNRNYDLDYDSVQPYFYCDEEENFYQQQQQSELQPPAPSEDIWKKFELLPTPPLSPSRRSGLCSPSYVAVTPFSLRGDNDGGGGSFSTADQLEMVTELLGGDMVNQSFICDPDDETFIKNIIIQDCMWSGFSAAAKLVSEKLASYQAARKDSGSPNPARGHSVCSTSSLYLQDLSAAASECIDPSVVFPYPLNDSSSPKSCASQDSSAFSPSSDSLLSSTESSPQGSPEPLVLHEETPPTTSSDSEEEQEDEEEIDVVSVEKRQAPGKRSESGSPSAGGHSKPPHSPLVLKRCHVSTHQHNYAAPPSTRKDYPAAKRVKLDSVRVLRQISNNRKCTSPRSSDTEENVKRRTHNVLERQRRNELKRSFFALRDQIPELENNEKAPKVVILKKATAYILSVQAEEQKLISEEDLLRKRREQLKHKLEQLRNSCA
Summary of the method: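 HepG2, transient MRTU transfection (cis promoters, endogenous TFs); 24 h dosing; TriZol RNA → oligo(dT) RT → PCR → 6-FAM primer extension → HpaI cut → CE. Bidirectional fit vs DMSO.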

Measured: AC50

CCn1nc(C)c2c1C(=O)NCC(c1ccc(O)cc1)=N2
active: [6] 2.9 µM | [14] 20 µM | [15] 8.02 µM
not listed: [17]
inactive: all other assays above

CC(C)C(=O)Nc1ccc([N+](=O)[O-])c(C(F)(F)F)c1
active: [5] 26.1 µM | [15] 49 µM | [16] 6.92 µM
not listed: [3] | [4] | [6] | [11] | [12]
inactive: all other assays above

c1ccc(C(O[C@@H]2CCCN(CCc3ccc4c(c3)OCO4)C2)c2ccccc2)cc1
active: [5] 23.3 µM | [6] 52.6 µM | [8] 27.5 µM | [14] 28.5 µM | [15] 20.7 µM | [16] 0.916 µM
not listed: [3] | [4] | [11]
inactive: all other assays above

CCOc1ccc2[nH]cc(C(=O)NCc3ccccc3)c(=O)c2n1
active: [16] 13 µM
not listed: [3] | [4] | [6] | [11]
inactive: all other assays above

CC(=O)c1ccccc1
not listed: [12] | [16] | [17]
inactive: all other assays above

C[C@@H](Oc1ccc(CNC(=O)c2cccnc2Oc2ccc3c(c2)OCO3)c(F)c1)C(=O)O
active: [15] 24.3 µM
not listed: [6] | [17]
inactive: all other assays above

CCCc1ccccc1
not listed: [3] | [11] | [16]
inactive: all other assays above

CC1(C)C(=O)N(Cl)C(=O)N1Cl
not listed: [3] | [12] | [15] | [16]
inactive: all other assays above

NCC(F)(F)C(F)(F)C(F)(F)C(F)(F)F
not listed: [17]
inactive: all other assays above
